Results from PubChem BioAssay.
Calls of active or inactive are those of the source.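 Rule for the calls, unless noted: active = NADPH fluorescence slope more negative than the mean of all samples by about 3 SD, 99.7% confidence; inactive = the rest.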

Legend:
[1] = inhibitors of TNFa-induced NFkB p65 translocation, primary screen, imaging, HUVEC, MLSMR starter and 10KST1 sets (AID 438;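 active = inhibition above 20% together with a positive visual image hit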;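 note: compound added about 3h40 before a 20 min TNFalpha stimulation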;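 for inhibition: signal is the nuclear over cytoplasmic p65 intensity ratio per well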); details: HUVEC TNFa-induced p65 nuclear translocation; cell count: measured here: nuclei count (cytotoxicity indicator), at 2.08 µM; inhibition: at 2 µM, stronger effect = higher value, 0% TNFa-plus-vehicle, 100% no-TNFa wells
[2] = inhibitors of mutant huntingtin aggregation, primary screen, imaging, exon1htt(103Q)mCFP cells, high-content imaging (AID 483;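 active = visual image review flags a hit and inhibition of aggregation exceeds 20%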;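 note: compound exposure lasted 3 days before fixation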;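 for nuclei count: percent of the per-plate median nuclei count of sample wells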); details: exon1htt(103Q)mCFP cell line, aggregate imaging, at 2 µM; inhibition of aggregation: stronger effect = higher value; nuclei count: measured here: cell count, toxicity
[3] = inhibitors of E-selectin induction by TNFa, primary screen, imaging, HUVEC, immunofluorescence, MLSMR starter and 10KST1 sets (AID 487;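 active = visually confirmed hit in the image check and inhibition above 20%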;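 for inhibition: signal is fraction of cell area covered by stained E-selectin grains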;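 for nuclei count: 100% = median nuclei count of all wells on the same plate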); details: HUVEC TNFalpha-induced E-selectin immunofluorescence imaging, at 2 µM; inhibition: stronger effect = higher value; nuclei count: measured here: cell number, toxicity
[4] = biological target: Voltage-gated potassium channel subunit beta-2 (Rattus norvegicus) (UniProt P62483); test: KvBeta enzyme negative modulators, primary screen, biochemical, NADPH fluorescence (AID 622;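 active = fluorescence slope higher than the sample average by over 3 SD, cut at about -0.22 in these data, passing the limit was not always enough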;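 note: slope of raw intensity against log time taken from 70 to 1610 s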); details: recombinant KvBeta, 4-cyanobenzaldehyde reduction, at 10 µM, stronger effect = higher value
Sequence of Voltage-gated potassium channel subunit beta-2 (Rattus norvegicus) (P62483 whole entry, looked up): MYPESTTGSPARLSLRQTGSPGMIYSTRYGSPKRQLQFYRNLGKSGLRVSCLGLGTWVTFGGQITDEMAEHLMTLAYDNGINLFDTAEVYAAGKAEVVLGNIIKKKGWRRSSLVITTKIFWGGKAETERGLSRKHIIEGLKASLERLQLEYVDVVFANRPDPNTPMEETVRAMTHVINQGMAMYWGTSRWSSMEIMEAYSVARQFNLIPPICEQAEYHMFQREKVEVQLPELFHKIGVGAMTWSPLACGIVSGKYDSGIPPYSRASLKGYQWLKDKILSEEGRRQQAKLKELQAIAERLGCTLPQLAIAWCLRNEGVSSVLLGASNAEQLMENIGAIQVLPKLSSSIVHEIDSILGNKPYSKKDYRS

[5] = biological target: Voltage-gated potassium channel subunit beta-2 (Rattus norvegicus) (UniProt P62483); test: KvBeta positive modulators, primary screen, biochemical, NADPH fluorescence (AID 623); details: Recombinant KvBeta, NADPH fluorescence decrease slope, 10 min; at 10 µM; stronger effect = lower value;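 note: fluorescence intensity change per second fitted from 20 to 320 s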
[6] = biological target: Alpha-2C adrenergic receptor (Homo sapiens) (UniProt P18825); test: modulators of alpha2C/GIRK thallium flux, primary screen, cell-based, HEK293 alpha2C/GIRK1/2 (AID 624;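 active = fluorescence slope after compound addition differing from the mean of all screened samples at 99.7% confidence, in either direction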;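 note: slope of fluorescence ratio to pre-addition baseline per second over 15 to 24 s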); details: thallium flux BTC fluorescence, at 10 µM, actives lie on both sides
Sequence of Alpha-2C adrenergic receptor (Homo sapiens) (P18825 whole entry, looked up): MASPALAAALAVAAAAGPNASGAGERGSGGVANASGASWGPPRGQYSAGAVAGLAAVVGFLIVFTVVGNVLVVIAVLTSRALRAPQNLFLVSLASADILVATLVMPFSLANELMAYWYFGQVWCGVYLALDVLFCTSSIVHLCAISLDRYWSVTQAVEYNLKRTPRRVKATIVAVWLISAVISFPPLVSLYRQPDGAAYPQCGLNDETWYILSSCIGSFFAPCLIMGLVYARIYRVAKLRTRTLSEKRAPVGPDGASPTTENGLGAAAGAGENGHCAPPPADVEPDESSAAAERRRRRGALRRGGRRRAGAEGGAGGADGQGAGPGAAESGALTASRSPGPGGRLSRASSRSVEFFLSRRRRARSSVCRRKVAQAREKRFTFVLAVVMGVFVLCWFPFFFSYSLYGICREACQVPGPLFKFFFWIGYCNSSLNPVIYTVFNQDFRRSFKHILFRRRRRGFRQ

[7] = inhibitors of Sendai virus-induced IRF3 signaling, primary screen, TLR/RLR signaling modifier project, cell-based, Sendai virus stimulus, luciferase, 10K MLSCN set (AID 602276;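 active = inhibition at or above 50% at 10 µM; inactive = inhibition below 50%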;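 note: firefly luciferase from ISG56 promoter only with Renilla not read in this screen; 0% = Sendai virus plus DMSO and 100% = medium plus DMSO without virus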); details: HEK293 RL24 IRF3 luciferase reporter, at 10 µM, stronger effect = higher value
[8] = inhibitors of poly I:C-induced TLR3 signaling, primary screen, cell-based, poly I:C stimulus, luciferase, 10K MLSCN set (AID 602277;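 active = inhibition of the reporter signal at or above 50%; inactive = inhibition below 50%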); details: HEK293-TLR3 RL24 IRF3 luciferase reporter, at 10 µM, stronger effect = higher value

| Structure (SMILES) | cell count [1] | inhibition [1] | inhibition of aggregation [2] | nuclei count [2] | inhibition [3] | nuclei count [3] | fluorescence slope [4] | NADPH fluorescence slope [5] | slope [6] | inhibition [7] | inhibition [8] |
| --- | --- | --- | --- | --- | --- | --- | --- | --- | --- | --- | --- |
| CC1CCN(C(=O)CSc2nnc(Cc3cc(=O)[nH]c(=O)[nH]3)n2-c2ccc(Cl)cc2)CC1 | 713 | -6.3% (inactive) | 14.9% (inactive) | 87.4% | 1.4% (inactive) | 105% | -0.602 (inactive) | -8.2e-06 (inactive) | 0.00679 (inactive) | -3.8% (inactive) | 16.5% (inactive) |
| CCSc1nnc(NC(=O)c2csc(C)c2)s1 | 366 | 4.2% (inactive) | 12.8% (inactive) | 101% | -18.6% (inactive) | 104% | -0.592 (inactive) | -1.3e-05 (inactive) | 0.00352 (inactive) | -36.6% (inactive) | -89.7% (inactive) |
| C=CCN1C(=O)CS/C1=C(\C#N)S(=O)(=O)c1ccc(C)cc1 | 585 | 13.3% (inactive) | -5.1% (inactive) | 108% | -75.5% (inactive) | 104% | -0.481 (inactive) | -4.8e-05 (inactive) | 0.00449 (inactive) | 20% (inactive) | 28.5% (inactive) |
| Cc1csc(NC(=O)CCCSc2nc3ccccc3s2)n1 | 387 | 0.9% (inactive) | 0.5% (inactive) | 97.4% | -33.8% (inactive) | 110% | -0.594 (inactive) | -2.4e-05 (inactive) | 0.00267 (inactive) | 23.5% (inactive) | 26.7% (inactive) |
| Clc1cccc(N2CCN(Cc3nc(-c4ccccc4)no3)CC2)c1 | 716 | -1.1% (inactive) | 8.5% (inactive) | 112% | -43.3% (inactive) | 122% | -0.541 (inactive) | -9e-05 (inactive) | 0.00744 (inactive) | 2.81% (inactive) | 29.2% (inactive) |
| Cc1c(C(=O)NC2CC2)oc2ccc(S(=O)(=O)N3CCCCCC3)cc12 | 635 | 3.4% (inactive) | -2.5% (inactive) | 92.4% | -102% (inactive) | 116% | -0.508 (inactive) | 4.1e-05 (inactive) | 0.00537 (inactive) | -22.3% (inactive) | -28.3% (inactive) |
| COc1cccc(-c2nc(CS(=O)(=O)CC(=O)Nc3cc(C)ccc3C)c(C)o2)c1 | 718 | -4.6% (inactive) | -2.5% (inactive) | 59.5% | -21.2% (inactive) | 104% | -0.517 (inactive) | -4.8e-05 (inactive) | 0.00688 (inactive) | 5.73% (inactive) | 27.7% (inactive) |
| OC(CN1CCN(c2ccccn2)CC1)Cn1c2ccccc2c2ccccc21 (stereo not drawn) | 386 | 5.1% (inactive) | 7.2% (inactive) | 104% | -14.4% (inactive) | 107% | -0.472 (inactive) | 5.1e-05 (inactive) | 0.00493 (inactive) | 1.54% (inactive) | 21.8% (inactive) |
| CCOC(=O)Cn1nnc(-c2ccc(SC)cc2)n1 | 729 | -6.9% (inactive) | -11.1% (inactive) | 102% | -69.2% (inactive) | 116% | -0.329 (inactive) | -6.5e-05 (inactive) | 0.00483 (inactive) | 11.7% (inactive) | 16.7% (inactive) |
| CCOC(=O)c1sc2nc(SCC(=O)NCc3ccco3)n(Cc3ccccc3)c(=O)c2c1C | 395 | -1.1% (inactive) | 0.8% (inactive) | 89.7% | -22% (inactive) | 99.6% | -0.449 (inactive) | -2.2e-05 (inactive) | 0.00701 (inactive) | 5.1% (inactive) | 21.4% (inactive) |
| O=C(NCC1CCCO1)C1CCN(c2ccc(S(=O)(=O)N3CCCC3)cc2)CC1 (stereo not drawn) | 446 | 8.5% (inactive) | -5.9% (inactive) | 103% | -38.5% (inactive) | 108% | -0.434 (inactive) | -3.3e-05 (inactive) | 0.0046 (inactive) | 5.23% (inactive) | 21.3% (inactive) |
| COc1cccc(-c2nc(CS(=O)(=O)CC(=O)N3CCN(c4ccccn4)CC3)c(C)o2)c1 | 752 | -4.4% (inactive) | 2.6% (inactive) | 115% | -72.1% (inactive) | 114% | -0.506 (inactive) | -1.1e-05 (inactive) | 0.00682 (inactive) | 6.91% (inactive) | -1.07% (inactive) |
| CCOC(=O)N1CCN(C(=O)CSc2nnc(Cc3ccccc3)o2)CC1 | 645 | -6.9% (inactive) | 10.1% (inactive) | 123% | -53.8% (inactive) | 102% | -0.525 (inactive) | -3.6e-05 (inactive) | 0.00629 (inactive) | 2.23% (inactive) | 10.9% (inactive) |
| CCCCc1n[nH]c2c1C(=O)CC(C)(C)C2 | 712 | -28.4% (inactive) | 3.8% (inactive) | 113% | -75.3% (inactive) | 120% | -0.449 (inactive) | -4.7e-05 (inactive) | 0.00506 (inactive) | 3.68% (inactive) | 19.2% (inactive) |
| Cc1ccccc1Cn1nc(C)c(NC(=O)c2noc3c2CCc2ccccc2-3)c1C | 720 | 2.9% (inactive) | 4.7% (inactive) | 78.3% | -88.7% (inactive) | 108% | -0.588 (inactive) | 4e-06 (inactive) | 0.00754 (inactive) | 8.23% (inactive) | 0.0552% (inactive) |
| CCOC(=O)c1c(NC(=O)c2nn(CC)cc2Br)c(C#N)cn1-c1ccccc1 | 467 | 0.6% (inactive) | -9.2% (inactive) | 51.8% | -36.5% (inactive) | 93.5% | -0.407 (inactive) | -2.9e-05 (inactive) | 0.00368 (inactive) | 0.0192% (inactive) | -9.02% (inactive) |
| COc1ccccc1-c1nc2n(n1)C(c1ccc(Cl)cc1)C(C(N)=O)=C(C)N2 (stereo not drawn) | 313 | 1.8% (inactive) | 4.3% (inactive) | 101% | -37.7% (inactive) | 84.9% | -0.464 (inactive) | 1.5e-05 (inactive) | 0.00608 (inactive) | 11.9% (inactive) | 36.9% (inactive) |
| Cc1cc(Nc2ccccc2N2CCOCC2)n2ncnc2n1 | 226 | 2% (inactive) | 13.7% (inactive) | 89% | -16.1% (inactive) | 97% | -0.588 (inactive) | 7.3e-06 (inactive) | 0.00567 (inactive) | 21.9% (inactive) | 44.1% (inactive) |
| Cc1ccc(N2CC(C)Cn3c2nc2c3c(=O)n(CC(=O)OCc3ccccc3)c(=O)n2C)cc1C (stereo not drawn) | 242 | -3.2% (inactive) | 21.6% (inactive) | 77.7% | -43% (inactive) | 109% | -0.473 (inactive) | -2.8e-05 (inactive) | 0.00778 (inactive) | 28.5% (inactive) | 16.6% (inactive) |
| CCC(CC)C(=O)Nc1cccc(C(=O)NCc2ccco2)c1 | 295 | 2.3% (inactive) | -17.4% (inactive) | 107% | -100% (inactive) | 138% | -0.428 (inactive) | -1.2e-05 (inactive) | 0.00559 (inactive) | -5.68% (inactive) | -18.7% (inactive) |
| O=c1[nH]c2ccc(Br)cc2c(-c2ccccc2)c1N1CCOCC1 | 728 | -8% (inactive) | -1.1% (inactive) | 88.6% | -12% (inactive) | 119% | -0.396 (inactive) | 2.9e-05 (inactive) | 0.00458 (inactive) | -7.49% (inactive) | -16.4% (inactive) |
| CCCCOCCCNC(=O)c1ccccc1OCC | 365 | 8.5% (inactive) | 0.7% (inactive) | 111% | 33.7% (inactive) | 116% | -0.317 (inactive) | -6.3e-05 (inactive) | 0.00615 (inactive) | 11.1% (inactive) | 7.39% (inactive) |
| C=CCn1c(=O)n(CCOC)c(=O)c2sc3ccccc3c21 | 733 | -3.4% (inactive) | -12% (inactive) | 87.6% | -34% (inactive) | 102% | -0.566 (inactive) | -3.7e-05 (inactive) | 0.00805 (inactive) | -6.44% (inactive) | 51% (active) |
| CCOC(=O)c1cc2cc(F)ccc2nc1C | 646 | 4.9% (inactive) | 13.9% (inactive) | 106% | -7% (inactive) | 118% | -0.612 (inactive) | -2.7e-05 (inactive) | 0.00327 (inactive) | -17.9% (inactive) | -45.1% (inactive) |
| COc1cc2c(cc1NC(=O)CN1CCN(S(=O)(=O)c3ccc(F)cc3)CC1)oc1ccccc12 | 583 | -2.4% (inactive) | -2.8% (inactive) | 95.8% | -33.6% (inactive) | 88.8% | -0.364 (inactive) | 1.3e-05 (inactive) | 0.0037 (inactive) | 2.2% (inactive) | 30.3% (inactive) |
| Cc1noc(/C=C/N(C)C)c1S(=O)(=O)N1CCCC(C(=O)N2CCc3ccccc32)C1 (stereo not drawn) | 620 | -4% (inactive) | -4.7% (inactive) | 86.6% | -16.5% (inactive) | 95.3% | -0.537 (inactive) | -5.3e-05 (inactive) | 0.00689 (inactive) | 11.8% (inactive) | 45.3% (inactive) |
| COc1cccc(-c2noc(-c3cccs3)n2)c1 | 390 | -0.7% (inactive) | 11.7% (inactive) | 110% | -29.5% (inactive) | 131% | -0.619 (inactive) | 2.2e-06 (inactive) | 0.00482 (inactive) | 6.14% (inactive) | -8.84% (inactive) |
| Cc1nnc(SCc2cn3ccsc3n2)n(N)c1=O | 858 | -10.7% (inactive) | -21% (inactive) | 105% | -50.6% (inactive) | 121% | -0.641 (inactive) | 1.9e-05 (inactive) | 0.00624 (inactive) | 17.8% (inactive) | 31.6% (inactive) |
